PubChem BioAssay AID1159580 (chemical genetic matrix, 2015)
Out of some 5,500 compounds screened, about 2,000 (36%) were called active. Roughly 18% stayed inconclusive and do not appear here. Rule as the data show it: active = normalized growth mostly below about 0.91 (no sharp cut-off); inconclusive = no clear call, values can overlap the other calls; inactive = mostly above about 0.92. The list shows a part of the results.

Assay: chemical genetic growth profiling, strain panel (AID 1159580);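 also: tested at 20 µM; growth read once vehicle control cultures reached saturation at 30 °C; 1 = growth at the plate median or of vehicle wells; lower values mean less growth of the strain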
Conditions: growth OD

Measured: normalized growth

Oc1ccc(Cl)cc1Cc1cc(Cl)ccc1O
active: S. cerevisiae deletion strains, locus YJR075W, strain HOC1, active compounds read low 0.0746 | S. cerevisiae deletion strains, locus YKL009W, strain mrt4, active compounds read low 0.092 | S. cerevisiae deletion strains, locus YKL068W, active compounds read low 0.101 | S. cerevisiae deletion strains, locus YKL085W, strain MDH1 (second series), active compounds read low 0.0549 | S. cerevisiae deletion strains, locus YKL085W, strain MDH1, active compounds read low 0.0549 | S. cerevisiae deletion strains, locus YKL160W, strain elf1, active compounds read low 0.0693 | S. cerevisiae deletion strains, locus YKL190W, strain CNB1, active compounds read low 0.0512 | S. cerevisiae deletion strains, locus YKR001C, strain vps1, active compounds read low 0.0604 | S. cerevisiae deletion strains, locus YKR026C, strain gcn3, active compounds read low 0.13 | S. cerevisiae deletion strains, locus YKR091W, strain srl3, active compounds read low 0.0642 | S. cerevisiae deletion strains, locus YLL001W, strain dnm1, active compounds read low 0.113 | S. cerevisiae deletion strains, locus YLL026W, active compounds read low 0.0579 | S. cerevisiae deletion strains, locus YLL041C, strain sdh2, active compounds read low 0.0645 | S. cerevisiae deletion strains, locus YLR027C, strain aat2, active compounds read low 0.0566 | S. cerevisiae deletion strains, locus YLR039C, strain RIC1, active compounds read low 0.0807 | S. cerevisiae deletion strains, locus YLR058C, strain SHM2, active compounds read low 0.0611 | S. cerevisiae deletion strains, locus YLR102C, strain apc9, active compounds read low 0.0602 | S. cerevisiae deletion strains, locus YLR113W, strain HOG1, active compounds read low 0.165 | S. cerevisiae deletion strains, locus YLR221C, strain rsa3, active compounds read low 0.0636 | S. cerevisiae deletion strains, locus YLR258W, strain gsy2, active compounds read low 0.0643 | S. cerevisiae deletion strains, locus YLR262C, strain YPT6 (second series), active compounds read low 0.0751 | S. cerevisiae deletion strains, locus YLR262C, strain YPT6, active compounds read low 0.101 | S. cerevisiae deletion strains, locus YLR268W, strain sec22, active compounds read low 0.0687 | S. cerevisiae deletion strains, locus YLR320W, strain mms22, active compounds read low 0.0873 | S. cerevisiae deletion strains, locus YLR330W, strain CHS5, active compounds read low 0.0555 | S. cerevisiae deletion strains, locus YLR342W, strain FKS1 (second series), active compounds read low 0.0854 | S. cerevisiae deletion strains, locus YLR342W, strain FKS1, active compounds read low 0.0648 | S. cerevisiae deletion strains, locus YLR357W, strain rsc2, active compounds read low 0.273 | S. cerevisiae deletion strains, locus YLR370C, strain arc18, active compounds read low 0.108 | S. cerevisiae deletion strains, locus YLR371W, strain rom2, active compounds read low 0.0629 | S. cerevisiae deletion strains, locus YLR384C, strain iki3, active compounds read low 0.118 | S. cerevisiae deletion strains, locus YLR418C, strain cdc73, active compounds read low 0.098 | S. cerevisiae deletion strains, locus YML016C, strain PPZ1, active compounds read low 0.0858 | S. cerevisiae deletion strains, locus YML032C, strain rad52, active compounds read low 0.0693 | S. cerevisiae deletion strains, locus YML120C, strain ndi1, active compounds read low 0.0588 | S. cerevisiae deletion strains, locus YML124C, strain tub3, active compounds read low 0.0644 | S. cerevisiae deletion strains, locus YMR058W, strain fet3, active compounds read low 0.131 | S. cerevisiae deletion strains, locus YMR078C, strain ctf18, active compounds read low 0.071 | S. cerevisiae deletion strains, locus YMR125W, strain sto1, active compounds read low 0.0949 | S. cerevisiae deletion strains, locus YMR129W, active compounds read low 0.0627 | S. cerevisiae deletion strains, locus YMR205C, strain PFK2, active compounds read low 0.102 | S. cerevisiae deletion strains, locus YMR223W, strain ubp8, active compounds read low 0.066 | S. cerevisiae deletion strains, locus YMR231W, strain pep5, active compounds read low 0.085 | S. cerevisiae deletion strains, locus YMR263W, strain SAP30, active compounds read low 0.0643 | S. cerevisiae deletion strains, locus YMR307W, strain GAS1, active compounds read low 0.145 | S. cerevisiae deletion strains, locus YNL067W, strain RPL9B, active compounds read low 0.0779 | S. cerevisiae deletion strains, locus YNL071W, strain lat1, active compounds read low 0.0636 | S. cerevisiae deletion strains, locus YNL128W, strain TEP1, active compounds read low 0.0892 | S. cerevisiae deletion strains, locus YNL153C, strain GIM3, active compounds read low 0.0714 | S. cerevisiae deletion strains, locus YNL183C, strain NPR1, active compounds read low -0.00267 | S. cerevisiae deletion strains, locus YNL209W, strain ssb2, active compounds read low 0.0857 | S. cerevisiae deletion strains, locus YNL233W, strain BNI4, active compounds read low 0.056 | S. cerevisiae deletion strains, locus YNL248C, strain rpa49, active compounds read low 0.109 | S. cerevisiae deletion strains, locus YNL250W, strain rad50, active compounds read low 0.0758 | S. cerevisiae deletion strains, locus YNL271C, strain bni1, active compounds read low 0.0676 | S. cerevisiae deletion strains, locus YNL298W, strain CLA4, active compounds read low 0.0642 | S. cerevisiae deletion strains, locus YNL307C, strain MCK1, active compounds read low 0.0664 | S. cerevisiae deletion strains, locus YNL322C, strain KRE1 (second series), active compounds read low 0.0828 | S. cerevisiae deletion strains, locus YNL322C, strain KRE1, active compounds read low 0.0618 | S. cerevisiae deletion strains, locus YNR049C, strain mso1, active compounds read low 0.109 | S. cerevisiae deletion strains, locus YNR052C, strain pop2, active compounds read low 0.0645 | S. cerevisiae deletion strains, locus YOL006C, strain TOP1, active compounds read low 0.0992 | S. cerevisiae deletion strains, locus YOL012C, strain htz1 0.176 | S. cerevisiae deletion strains, locus YOL147C, strain pex11, active compounds read low 0.0563 | S. cerevisiae deletion strains, locus YOR001W, strain rrp6, active compounds read low 0.0685 | S. cerevisiae deletion strains, locus YOR061W, strain CKA2, active compounds read low 0.0631 | S. cerevisiae deletion strains, locus YOR069W, strain VPS5, active compounds read low 0.0593 | S. cerevisiae deletion strains, locus YOR070C, strain gyp1, active compounds read low 0.0618 | S. cerevisiae deletion strains, locus YOR080W, strain dia2, active compounds read low 0.0748 | S. cerevisiae deletion strains, locus YOR083W, strain WHI5, active compounds read low 0.0694 | S. cerevisiae deletion strains, locus YOR106W, strain vam3, active compounds read low 0.0658 | S. cerevisiae deletion strains, locus YOR136W, strain idh2, active compounds read low 0.0708 | S. cerevisiae deletion strains, locus YOR144C, strain elg1, active compounds read low 0.0576 | S. cerevisiae deletion strains, locus YOR184W, strain ser1, active compounds read low 0.0699 | S. cerevisiae deletion strains, locus YOR231W, strain MKK1, active compounds read low 0.123 | S. cerevisiae deletion strains, locus YOR265W, strain rbl2, active compounds read low 0.0619 | S. cerevisiae deletion strains, locus YOR270C, strain vph1, active compounds read low 0.101 | S. cerevisiae deletion strains, locus YOR290C, strain snf2, active compounds read low 0.0874 | S. cerevisiae deletion strains, locus YOR316C, strain cot1, active compounds read low 0.0588 | S. cerevisiae deletion strains, locus YPL051W, strain arl3, active compounds read low 0.0629 | S. cerevisiae deletion strains, locus YPL055C, strain LGE1, active compounds read low 0.0724 | S. cerevisiae deletion strains, locus YPL078C, strain atp4, active compounds read low 0.0851 | S. cerevisiae deletion strains, locus YPL106C, strain sse1, active compounds read low 0.107 | S. cerevisiae deletion strains, locus YPL240C, strain hsp82, active compounds read low 0.0585 | S. cerevisiae deletion strains, locus YPL241C, strain CIN2, active compounds read low 0.0663 | S. cerevisiae deletion strains, locus YPL256C, strain CLN2, active compounds read low 0.114 | S. cerevisiae deletion strains, locus YPR119W, strain clb2, active compounds read low 0.0612 | S. cerevisiae deletion strains, locus YPR141C, strain kar3, active compounds read low 0.0922 | S. cerevisiae deletion strains, locus YPR163C, strain tif3, active compounds read low 0.07 | S. cerevisiae deletion strains, locus YPR167C, strain met16, active compounds read low 0.0608 | S. cerevisiae deletion strains, strain wtn01, active compounds read low 0.065 | S. cerevisiae strains, strain wild type, active compounds read low 0.051
